In the supplement of paper PMC13380429:
Unmarked numbers belong to inactive results.

What follows are compounds tested on Vero E6 infected with SARS-CoV-2 (assay: inhibition of SARS-CoV-2 cytopathic effect; higher = more antiviral protection, active = above 15). Settings: 1 nM; 48 h.

Row | Structure (SMILES) | inhibition of SARS-CoV-2 cytopathic effect
1 | C[C@@H](O)[C@H]1C(=O)N2C(C(=O)O)=C([C@H]3CCCO3)S[C@H]12 [faropenem] | -0.32%
2 | Cn1cc(C2=C(c3cn(C4CCN(Cc5ccccn5)CC4)c4ccccc34)C(=O)NC2=O)c2ccccc21 [enzastaurin] | 0.18%
3 | Cc1c(S(=O)(=O)O)oc2c1C(=O)C(=O)c1c-2ccc2c1CCCC2(C)C [sodium-tanshinone-II-A-sulfonate] | -6.63%
4 | CCOC(=O)CCNc1cc(N2CCc3ccccc3CC2)nc(-c2ccccn2)n1 | -5.53%
5 | Cc1[nH]c2ccc(O)cc2c1CCN [2-methyl-5-hydroxytryptamine] | -3.47%
6 | Cn1cc(-c2ccc(F)c(C(F)(F)F)c2)nc1C1CCN(c2ncnc3[nH]ncc23)CC1 | 0.45%
7 | CC(C)/N=c1\cc2n(-c3ccc(Cl)cc3)c3ccccc3nc-2cc1Nc1ccc(Cl)cc1 [clofazimine] | -2.49%
8 | CCCCNc1c(C(=O)OCC)c(C)nc2c1cnn2CC [tracazolate] | -0.41%
9 | CCOc1ccccc1OC(c1ccccc1)C1CNCCO1 (stereo unspecified) [reboxetine] | 0.65%
10 | O[C@@H]1CO[C@H]2[C@@H]1OC[C@@H]2O [isosorbide] | -0.13%
11 | CC(=O)NC1CCSC1=O (stereo unspecified) [citiolone] | 3.06%
12 | CS(=O)(=O)c1ccc(-c2cc(Br)sc2-c2ccc(F)cc2)cc1 | 3.29%
13 | CCCN1CCN(c2ccc(C(=O)NC3(C(=O)NCC#N)CCCCC3)cc2)CC1 [balicatib] | 3.8%
14 | CC(C)(O)CS(=O)(=O)Nc1ccc2c(c1)CCN(C(=O)COc1cccnc1)C2 [Nampt-IN-1] | -1.96%
15 | COC(=O)N[C@H](C(=O)N1CCC[C@H]1c1ncc(-c2ccc(-c3ccc(-c4cnc([C@@H]5CCCN5C(=O)[C@@H](NC(=O)OC)C(C)C)[nH]4)cc3)cc2)[nH]1)C(C)C [daclatasvir] | -1.73%
16 | CCCC(C)C1(CC)C(=O)NC(=S)NC1=O (stereo unspecified) [thiopental] | -0.77%
17 | CC(C)n1cnc2c(C(=O)N[C@H]3CN4CCC3CC4)cc(Cl)cc21 | -1.27%
18 | N#CC(c1ccnc(OCc2ccc(CN3CCOCC3)cc2)n1)c1nc2ccccc2s1 (stereo unspecified) | -1.68%
19 | N=C(NCCC[C@H](N)C(=O)O)N[N+](=O)[O-] [NG-nitro-arginine] | 4.03%
20 | COc1ccc(CCO[C@@H]2CCCC[C@H]2N2CC[C@@H](O)C2)cc1OC [vernakalant] | -0.46%
21 | CCN(CC)CCNC(=O)c1ccccc1I | 1.9%
22 | Cc1cnc(Nc2ccc(N3CCN(C)CC3)cc2)nc1Nc1cccc(S(=O)(=O)NC(C)(C)C)c1 | -0.35%
23 | c1ccc2c(-c3cnn4cc(-c5ccc(N6CCNCC6)cc5)cnc34)ccnc2c1 | 1.9%
24 | C=C1CC[C@H](O)C/C1=C/C=C1\CCC[C@]2(C)[C@@H]([C@H](C)CCCC(C)C)CC[C@@H]12 [cholecalciferol] | -2.37%
25 | Nc1nccc(Oc2ccc(NC(=O)c3c[nH]cc(-c4ccc(F)cc4)c3=O)cc2F)c1Cl [metatinib] | 0.06%
26 | O=C(NCC1CCCCN1)c1cc(OCC(F)(F)F)ccc1OCC(F)(F)F (stereo unspecified) [flecainide] | -1.39%

Same assay, conditions: 8.33 nM; 48 h

Row | Structure (SMILES) | inhibition of SARS-CoV-2 cytopathic effect
27 | CCN(C)C(=O)Oc1cccc([C@H](C)N(C)C)c1 [rivastigmine] | 0.73%
28 | CCO[C@@H](Cc1ccc(OCCc2ccc(OS(C)(=O)=O)cc2)cc1)C(=O)O [tesaglitazar] | -3.5%
29 | O=C1C[C@@H](c2ccc(O)cc2)Oc2cc(O)ccc21 | 2.87%
30 | O=C1OCCN1/N=C/c1ccc([N+](=O)[O-])o1 [furazolidone] | 3.22%
31 | O=C1C=Cc2cc(Br)ccc2C1=O [bonaphthone] | 0.78%
32 | CC(C)NNC(=O)c1ccncc1 [iproniazid] | -0.06%
33 | CC1(C)S[C@@H]2[C@H](N3C(=O)[C@@H](c4ccccc4)NC3(C)C)C(=O)N2[C@H]1C(=O)O [hetacillin] | 0.69%
34 | CC(C)(C#N)c1cc(Cn2cncn2)cc(C(C)(C)C#N)c1 [anastrozole] | 0.38%
35 | CC[C@@H](CO)NC(=O)[C@@H]1C=C2c3cccc4c3c(cn4C)C[C@H]2N(C)C1 [methysergide] | 0.46%
36 | Cc1ccc2c(c1CCC(=O)O)CC[C@@H](NS(=O)(=O)c1ccc(Cl)cc1)C2 [terutroban] | -2.46%
37 | OCC(CO)N[C@H]1C[C@](O)(CO)[C@@H](O)[C@H](O)[C@H]1O [voglibose] | -8.33%
38 | CN(C)CCCN1c2ccccc2Sc2ccccc21 [promazine] | -1.16%
39 | CCCCOC(=O)c1ccc(N)cc1 [butamben] | 2.87%
40 | COc1ccc2cc([C@H](C)C(=O)O)ccc2c1 [naproxen] | 3.96%
41 | C[C@@H](O)[C@H]1C(=O)N2C(C(=O)O)=C([C@H]3CCCO3)S[C@H]12 [faropenem] | -0.11%
42 | Cn1cc(C2=C(c3cn(C4CCN(Cc5ccccn5)CC4)c4ccccc34)C(=O)NC2=O)c2ccccc21 [enzastaurin] | 1.89%
43 | Cc1c(S(=O)(=O)O)oc2c1C(=O)C(=O)c1c-2ccc2c1CCCC2(C)C [sodium-tanshinone-II-A-sulfonate] | -8.06%
44 | CCOC(=O)CCNc1cc(N2CCc3ccccc3CC2)nc(-c2ccccn2)n1 | 0.27%
45 | Cc1[nH]c2ccc(O)cc2c1CCN [2-methyl-5-hydroxytryptamine] | -2.58%
46 | Cn1cc(-c2ccc(F)c(C(F)(F)F)c2)nc1C1CCN(c2ncnc3[nH]ncc23)CC1 | -0.64%

Row | Structure (SMILES) | inhibition of SARS-CoV-2 cytopathic effect
47 | CC(C)/N=c1\cc2n(-c3ccc(Cl)cc3)c3ccccc3nc-2cc1Nc1ccc(Cl)cc1 [clofazimine] | 0.21%
48 | CCCCNc1c(C(=O)OCC)c(C)nc2c1cnn2CC [tracazolate] | 1.49%
49 | CCOc1ccccc1OC(c1ccccc1)C1CNCCO1 (stereo unspecified) [reboxetine] | 1.82%
50 | O[C@@H]1CO[C@H]2[C@@H]1OC[C@@H]2O [isosorbide] | 1.81%
51 | CC(=O)NC1CCSC1=O (stereo unspecified) [citiolone] | -0.41%
52 | CS(=O)(=O)c1ccc(-c2cc(Br)sc2-c2ccc(F)cc2)cc1 | -0.45%
53 | CCCN1CCN(c2ccc(C(=O)NC3(C(=O)NCC#N)CCCCC3)cc2)CC1 [balicatib] | 0.96%
54 | CC(C)(O)CS(=O)(=O)Nc1ccc2c(c1)CCN(C(=O)COc1cccnc1)C2 [Nampt-IN-1] | -2.55%
55 | COC(=O)N[C@H](C(=O)N1CCC[C@H]1c1ncc(-c2ccc(-c3ccc(-c4cnc([C@@H]5CCCN5C(=O)[C@@H](NC(=O)OC)C(C)C)[nH]4)cc3)cc2)[nH]1)C(C)C [daclatasvir] | 0.14%
56 | CCCC(C)C1(CC)C(=O)NC(=S)NC1=O (stereo unspecified) [thiopental] | 0.01%
57 | CC(C)n1cnc2c(C(=O)N[C@H]3CN4CCC3CC4)cc(Cl)cc21 | -1.37%
58 | N#CC(c1ccnc(OCc2ccc(CN3CCOCC3)cc2)n1)c1nc2ccccc2s1 (stereo unspecified) | 0.15%
59 | N=C(NCCC[C@H](N)C(=O)O)N[N+](=O)[O-] [NG-nitro-arginine] | -0.95%
60 | COc1ccc(CCO[C@@H]2CCCC[C@H]2N2CC[C@@H](O)C2)cc1OC [vernakalant] | 0.39%
61 | CCN(CC)CCNC(=O)c1ccccc1I | 1.7%
62 | Cc1cnc(Nc2ccc(N3CCN(C)CC3)cc2)nc1Nc1cccc(S(=O)(=O)NC(C)(C)C)c1 | -0.73%
63 | c1ccc2c(-c3cnn4cc(-c5ccc(N6CCNCC6)cc5)cnc34)ccnc2c1 | 4.28%
64 | C=C1CC[C@H](O)C/C1=C/C=C1\CCC[C@]2(C)[C@@H]([C@H](C)CCCC(C)C)CC[C@@H]12 [cholecalciferol] | -2.07%
65 | Nc1nccc(Oc2ccc(NC(=O)c3c[nH]cc(-c4ccc(F)cc4)c3=O)cc2F)c1Cl [metatinib] | 0.76%
66 | O=C(NCC1CCCCN1)c1cc(OCC(F)(F)F)ccc1OCC(F)(F)F (stereo unspecified) [flecainide] | 1.45%
